Screening results as filed in PubChem.
Compounds with a hit are over-represented: about 7.3% of the library has one in this group of screens.
KinaseGlo FLuc – blocks Kinase-Glo luciferase, a counter-screen artifact | Q27757 | Kinase-Glo luciferase, ATP luminescence, 8 min | Potency, µM (titrated, usually from 38.3 µM), most hits filed as inhibitors | actives 0.28% (n = 200,000) | AID 1379; further: nearly all actives have a fitted effect of over 60% in size
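Luminescence was the read-out, taken after 8-minute incubation at ambient temperature. Luciferase turned over luciferin with 10 uM ATP in imidazole pH 7.2 buffer containing KCl, MgCl2, Tween 20 and BSA.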
Rab9 prom act – Rab9 promoter activation. Huh7 Rab9 promoter-luciferase reporter, luminescence, 24 h. Potency, µM (highest dose often 9.22 µM), hits mostly activators. actives 2.8% (n = 320,000); further: nearly all actives have a fitted effect of over 60% in size
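Promoter activation is measured as luciferase luminescence in Huh7 cells stably transfected with a Rab9 promoter–luciferase construct, following 24 h compound exposure at 37 °C and 10 min reagent incubation at ambient temperature.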
SMN2 splice enh – enhancers of SMN2 splice variant expression; HEK293 SMN2-luciferase splicing reporter, luminescence, 30-36 h; Potency, µM (highest dose often 46.1 µM), hits mostly activators; actives 2.8% (n = 210,000); further: nearly all actives have a fitted effect of over 55% in size
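HEK293 cells carry an SMN2 […]–luciferase reporter in which exon 7 inclusion puts luciferase in frame. Cells were plated 10-12 h before compound addition, then incubated 30-36 h at 37C. ONE-Glo luminescence was read; sodium butyrate at 4.5 mM final served as control.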
FLuc modulator – inhibits or activates purified firefly luciferase, miR-21 counter-screen | P08659 | purified FLuc, Km substrates, luminescence inhibition | Potency, µM (doses to about 57.5 µM), actives largely listed as inhibitors | actives 6.9% (n = 360,000); further: nearly all actives have a fitted effect of over 55% in size
Target sequence (P08659 whole entry, looked up): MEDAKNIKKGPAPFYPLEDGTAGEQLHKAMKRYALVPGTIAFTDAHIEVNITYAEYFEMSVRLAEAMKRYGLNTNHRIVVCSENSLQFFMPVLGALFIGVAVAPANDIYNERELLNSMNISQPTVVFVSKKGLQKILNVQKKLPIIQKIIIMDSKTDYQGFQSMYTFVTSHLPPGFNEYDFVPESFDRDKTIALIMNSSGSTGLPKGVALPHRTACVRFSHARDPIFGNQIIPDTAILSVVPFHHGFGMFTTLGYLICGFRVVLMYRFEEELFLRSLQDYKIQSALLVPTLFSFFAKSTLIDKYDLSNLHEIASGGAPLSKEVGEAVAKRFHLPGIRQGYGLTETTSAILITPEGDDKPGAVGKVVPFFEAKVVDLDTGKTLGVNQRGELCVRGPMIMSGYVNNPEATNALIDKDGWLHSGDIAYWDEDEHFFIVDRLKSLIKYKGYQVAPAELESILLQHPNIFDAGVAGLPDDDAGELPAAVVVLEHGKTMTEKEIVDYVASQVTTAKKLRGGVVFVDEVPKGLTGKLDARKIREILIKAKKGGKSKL
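Biochemical qHTS of compounds, final roughly 60 µM downward over six points, against 10 nM purified firefly luciferase using Km concentrations of substrates (10 uM D-luciferin, 10 uM ATP) in Tris acetate pH 7.5 buffer; luminescence output.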
NPC1 prom act – activates the NPC1 promoter; Huh7 NPC1 promoter luciferase reporter, 24 h; Potency, µM (titrated, usually from 9.22 µM), most hits filed as activators; actives 2.4% (n = 320,000); AID 485313; further: nearly all actives have a fitted effect of over 60% in size
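Luminescence from an NPC1 promoter-driven luciferase reporter in stably transfected Huh7 cells was measured after 24 h compound treatment at 37 °C, followed by 10 min ambient incubation with luciferase detection reagent.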
A number is an active result; [ ] = another dose, or the depositor's remark. The call rests on the fitted dose curve; in most records, active means well fitted curve in the direction sought with a large enough effect; inconclusive means small, poorly fitted or top-dose-only effect, or another doubt; inactive means no such curve, though single readings can be large; an effect the other way counts as inactive or inconclusive.

CCCCNC(=O)c1cc(-c2ccc3c(c2)OCO3)on1 was read as Rab9 prom act 2µM, FLuc modulator 2.7µM and NPC1 prom act 3.5µM.
For Cc1nc2cccnc2n1C1CCN(C(=O)Nc2ccccc2C(F)(F)F)CC1 the results were FLuc modulator inactive.
Screening CCOc1ccc2c(c1)sc(=NC(=O)C1CC1)n2C returned KinaseGlo FLuc inactive, SMN2 splice enh 11µM and FLuc modulator 7.6µM.
`CS(=O)(=O)Nc1cccc(-c2cnc3ccccc3n2)c1` gave Rab9 prom act 4.5µM, FLuc modulator 19µM and NPC1 prom act 3.2µM.
For O=C(NCc1ccc2c(c1)OCO2)c1ccccn1 the results were KinaseGlo FLuc inactive, Rab9 prom act inactive, SMN2 splice enh inactive, FLuc modulator inactive and NPC1 prom act inactive.
For CSc1ccc(CCNC(=O)c2ccc(-c3nc(COc4ccc(C)cc4)c(C)o3)cc2)cc1 the results were FLuc modulator inactive.
`O=C(NCCOc1ccc(Cl)cc1)c1cccc(S(=O)(=O)N2CCCC2)c1` gave Rab9 prom act inactive, FLuc modulator inactive and NPC1 prom act inactive.
For COc1ccc(-n2ncc(C(=O)N3CCN(C(=O)c4ccco4)CC3)c2C2CCN(C(=O)OC(C)(C)C)CC2)cc1 the results were FLuc modulator inactive.
O=C(CN1C(=O)/C(=C/c2cccc(Cl)c2)SC1=S)NC1C=CS(=O)(=O)C1 (configuration not stated) was read as Rab9 prom act inactive, FLuc modulator 2.7µM and NPC1 prom act inactive.
Cc1cccc(NC(=O)c2ccccn2)c1C was read as KinaseGlo FLuc inactive, Rab9 prom act 3.5µM, SMN2 splice enh inactive, FLuc modulator inconclusive and NPC1 prom act inconclusive.
For COc1ccc(C(=O)Nc2ccc3c(c2)OCCO3)cc1Br the results were Rab9 prom act 1.3µM, FLuc modulator 1.5µM and NPC1 prom act 1µM.
Screening O=C(NCc1ccncc1)C(=O)Nc1nc2ccccc2s1 returned KinaseGlo FLuc inactive, Rab9 prom act inactive, FLuc modulator 15µM and NPC1 prom act inactive.
`Cc1cccc(C(=O)Nc2ccc(OCc3cc(=O)n4ccc(C)cc4n3)cc2)c1` gave FLuc modulator inactive.
COc1ccccc1-c1nc2c(c(SCc3ccc(F)cc3Cl)n1)Cc1c(CO)cnc(C)c1O2 was read as FLuc modulator inactive.
C/C(=C\C(=O)Nc1nccs1)c1ccccc1 was read as KinaseGlo FLuc inactive, SMN2 splice enh inconclusive and FLuc modulator 9.53µM.
Screening Cn1ccsc1=NC(=O)c1ccccc1F returned KinaseGlo FLuc inactive, Rab9 prom act inactive, SMN2 splice enh inactive, FLuc modulator inactive and NPC1 prom act inactive.
For CCOc1cccc(-c2nnc3sc(-c4cccs4)nn23)c1 the results were KinaseGlo FLuc inactive, Rab9 prom act inactive, SMN2 splice enh inactive, FLuc modulator inactive and NPC1 prom act inactive.
Screening O=C(O)c1cc(-c2cccs2)nc2cc3c(cc12)OCCO3 returned KinaseGlo FLuc inactive, Rab9 prom act inactive, SMN2 splice enh inconclusive, FLuc modulator 9.5µM and NPC1 prom act inactive.
Screening O=C(Nc1cc2c(cc1Br)OCCCO2)c1ccccc1 returned KinaseGlo FLuc inactive, Rab9 prom act 3.98µM, SMN2 splice enh 15.8µM, FLuc modulator 13.5µM and NPC1 prom act 3.55µM.
O=c1c2sccc2n(Cc2cc(=O)n3ccccc3n2)c(=O)n1-c1cc(F)ccc1F was read as SMN2 splice enh inactive and FLuc modulator inactive.
`O=c1cccccc1NN=C1CCCCCC1` gave Rab9 prom act 3.2µM, FLuc modulator 6µM and NPC1 prom act 2.2µM.
CCOc1ccc(N2C(=O)c3ccccc3C2=O)cc1 was read as KinaseGlo FLuc inactive, Rab9 prom act inactive, SMN2 splice enh inactive, FLuc modulator inactive and NPC1 prom act inactive.
`COc1ccc(Cn2ccc3nc(C)c(C(=O)N4CCN(c5ccccc5OC)CC4)cc3c2=O)cc1` gave FLuc modulator inactive.
Screening COC(c1ccccc1)c1nnc(CCC(=O)N2CCCCCCC2)o1 (configuration not stated) returned KinaseGlo FLuc inactive, Rab9 prom act inactive, FLuc modulator inactive and NPC1 prom act inactive.
Screening CC(C)(C)Nc1nc(Cl)nc(Nc2ccccc2)n1 returned Rab9 prom act inconclusive, FLuc modulator 7.57µM and NPC1 prom act inconclusive.
`COc1ccc(/C=C/C(=O)NC(=S)Nc2ccc(S(=O)(=O)Nc3cc(OC)ncn3)cc2)cc1` gave KinaseGlo FLuc inactive, Rab9 prom act inactive, SMN2 splice enh inactive, FLuc modulator 15.1µM and NPC1 prom act inactive.
Cc1cc(C)cc(NC(=O)CSCc2cc(=O)c3cc(Cl)ccc3[nH]2)c1 was read as FLuc modulator inactive.
COc1ccc(/C=C2\SC(=O)N(CC(=O)NCCCn3ccnc3)C2=O)cc1 was read as Rab9 prom act inactive, FLuc modulator 9.5µM and NPC1 prom act inactive.
O=C(Nc1nnc(-c2ccccc2Cl)o1)c1cccnc1 was read as KinaseGlo FLuc inactive, Rab9 prom act inconclusive, SMN2 splice enh inconclusive, FLuc modulator 19µM and NPC1 prom act inconclusive.
`Cc1ccc(C(=O)c2coc3ccc(O)cc23)cc1` gave Rab9 prom act inactive, FLuc modulator 1.1µM and NPC1 prom act inconclusive.
Screening Oc1ccccc1N=Cc1sc2ccccc2c1Cl returned KinaseGlo FLuc inactive, Rab9 prom act inactive, SMN2 splice enh inactive, FLuc modulator 2.13µM and NPC1 prom act inactive.
Screening COc1ccccc1NC(=O)C1=C(C)Nc2ncnn2C1c1cccn1C (configuration not stated) returned FLuc modulator inactive.
For CN1CCN(c2ccc(NC(=O)c3ccc([N+](=O)[O-])o3)cc2Cl)CC1 the results were Rab9 prom act inconclusive, FLuc modulator 9.53µM and NPC1 prom act inconclusive.
`CCCc1cc(=O)n2[nH]c(NCc3c(Cl)cccc3Cl)nc2n1` gave KinaseGlo FLuc inactive, Rab9 prom act inactive, SMN2 splice enh inactive, FLuc modulator inactive and NPC1 prom act inactive.
For Cc1ccc(C(=O)CCC2CCCC2=O)cc1 (configuration not stated) the results were KinaseGlo FLuc inactive, Rab9 prom act inconclusive, SMN2 splice enh inconclusive, FLuc modulator 12µM and NPC1 prom act 4µM.
COc1cccc(C(=O)Nc2cccc3ccccc23)c1 was read as Rab9 prom act inactive, FLuc modulator inactive and NPC1 prom act inactive.
`CCc1c(C)sc2c1CCN(Cc1cccc(F)c1)C2c1ccccc1` (configuration not stated) gave FLuc modulator inactive.
